This is part of a sample that, as a whole, favours compounds with a hit. Of some 83,000 tested, about 20% had one in any assay.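 Cells were grown in 96-well plates and exposed to the test compound at a single concentration for 48 hours; results are reported as percent growth, with values below 10 considered active.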 Unmarked numbers belong to inactive results. The source made the active and inactive calls.

The record followed here is PubChem BioAssay (NCI).

Holding throughout (assay): NCI-60 one-dose screen, 48 h (100 = growth as untreated, 0 = no growth, -100 = all killed)
What all share (conditions): 10 µM unless noted

Experiment [1] has as its system NCI-H23 lung.
Experiment [2] has as its system NCI-H322M lung.
For experiment [3], the system named is HOP-62 NSCLC.
The test system of experiment [4] is NCI-H460 lung.
In experiment [5] the test system is HOP-92 NSCLC.
Experiment [6] has as its system NCI-H522 lung.
Experiment [7] concerns A549/ATCC NSCLC.
Experiment [8] has as its system 786-0 renal.
Experiment [9] relates to COLO 205 colon.
For experiment [10], the system named is DU-145 prostate.
In experiment [11] the test system is K-562 leukemia.
The subject of experiment [12] is MDA-MB-231 breast.
Experiment [13] relates to RXF 393 renal.
The subject of experiment [14] is SF-268 CNS.
Experiment [15] has as its system SF-295 CNS.
In experiment [16] the test system is SF-539 CNS.
For experiment [17], the system named is UACC-257 melanoma.
In experiment [18] the test system is M14 melanoma.
Experiment [19] deals with HCT-15 colon.
Experiment [20] concerns MALME-3M melanoma.

As for `COc1ccc(C2c3ccc4ccccc4c3Oc3ncn(CCCn4ccnc4)c(=N)c32)cc1OC` (stereo not given), the growth was 60.6% in [1]; 49.8% in experiment [2]; 73.4% in experiment [3]; 55.8% in experiment [4]; 24.3% in experiment [5]; 72.6% in [6]. Besides, the growth in [7] is 55.3%; in [8], 68.4%; in experiment [9], 53.4%; in experiment [10], 79%; in experiment [11], 15.6%; in experiment [12], 69.2%. Besides, the growth was 73.2% in experiment [13]; 89.5% in experiment [14]; -7.39% (active) in experiment [15]; 67.8% in experiment [16]; 72.4% in experiment [17]; 49.6% in experiment [18]. The growth in [19] was 68.5%.

Regarding `Cn1c(C(=O)c2cccc3ccccc23)nc2ccccc21`, the growth in experiment [1] was 19.4%; in experiment [2] it was -2.65% (active); in experiment [3], 18.6%; in experiment [4], 3.61% (active); in [5], 34%; in [6], -4.82% (active). For the same compound, the growth in experiment [7] is 3.42% (active); in experiment [8] it was 5.77% (active); in [9], 12.9%; in experiment [10], 18.3%; in experiment [11] it was 7.22% (active); in [12], 29.1%. For the same compound, the growth was 13.5% in experiment [13]; 2.01% (active) in experiment [14]; -1.45% (active) in experiment [16]; -7.56% (active) in [17]; -45.9% (active) in experiment [18]; 29.4% in experiment [19].

On to `COc1ccc(C2Nc3nc(OC)n(C)c(=O)c3N=C3c4ccccc4C(=O)C32)cc1` (stereo not given), for which the growth in experiment [1] was 100%; in experiment [2], 106%; in [3] it was 91.1%; in experiment [4], 97%; in experiment [5] it was 81.9%; in experiment [6], 94.8%. The growth was 106% in experiment [7]; 98.1% in experiment [8]; 104% in [9]; 89.2% in [10]; 83.8% in experiment [11]; 117% in [20]. Besides, the growth in experiment [12] was 92.2%; in experiment [14], 81%; in experiment [15] it was 6.96% (active); in experiment [16] it was 89.8%; in experiment [17] it was 127%; in experiment [18], 92.4%. In addition, the growth in experiment [19] is 88.3%.

Consider `CN(CCc1ccccc1)C(=S)N(C(=O)c1ccc([N+](=O)[O-])cc1)c1ccc(Cl)cc1`, for which the growth in experiment [1] is 97.5%; in [2] it was 102%; in experiment [3], 102%; in experiment [4], 102%; in experiment [5], 67%; in experiment [6], 100%. Also, the growth in experiment [7] is 98.2%; in experiment [8] it was 88%; in experiment [9], 109%; in experiment [10], 73.1%; in experiment [11], 40.6%; in experiment [12] it was 101%. Also, the growth in experiment [14] was 91.7%; in experiment [15], 110%; in experiment [16] it was 92.6%; in [17], 101%; in [18], 94.8%; in experiment [19], 83.9%.

For the compound `COc1ccc(-c2nsc3c2NC(=O)CC3c2ccsc2)cc1` (stereo not given), the growth is 39.6% in experiment [1]; 42.4% in [2]; 33.5% in experiment [3]; 6.14% (active) in experiment [4]; 71.9% in experiment [5]; 11.6% in experiment [6]. Further, the growth in experiment [7] was 27.4%; in [8] it was 29.8%; in experiment [9] it was -77.3% (active); in experiment [10], -8.61% (active); in experiment [11], 13.3%; in experiment [20], 43.6%. The growth in experiment [13] was 18%; in experiment [14], 47.1%; in experiment [15] it was 2.29% (active); in experiment [16], -7.51% (active); in [17], 77.3%; in [18], 18%. The growth in experiment [19] is 13.8%.

Consider `COC(=O)/C(=C\c1c(-c2ccccc2)[nH]c2ccccc12)S(C)(=O)=O`, for which the growth in [1] was 33.9%; in experiment [2], 63.8%; in experiment [3], 38.2%; in experiment [4], 12.5%; in [5], 65.4%; in experiment [6] it was 47.1%. Further, the growth in experiment [7] is 38.6%; in experiment [8], 38.1%; in experiment [9], 24.3%; in [10], -5.09% (active); in experiment [11], 17.2%; in experiment [20] it was 74.1%. Also, the growth in experiment [12] is 49.7%; in experiment [14], 26.8%; in experiment [15], 32%; in experiment [16], 4.74% (active); in experiment [17] it was 67.4%; in [18], 14.9%. In experiment [19], the growth is 34.5%.

Consider `Brc1ccc(Nc2nc3ccccc3nc2Nc2ccc(Br)cc2)cc1`, for which the growth was -16.4% (active) in experiment [1]; -13.1% (active) in experiment [2]; -63.4% (active) in [3]; 2% (active) in [4]; -25.9% (active) in [5]; -54.1% (active) in experiment [6]. Besides, the growth was -6.83% (active) in experiment [7]; -30.2% (active) in [8]; -96.2% (active) in experiment [9]; 14.2% in experiment [10]; -20% (active) in experiment [11]; -80.4% (active) in [12]. For the same compound, the growth was -32.9% (active) in experiment [13]; 3.08% (active) in experiment [14]; -75.6% (active) in experiment [15]; -8.61% (active) in experiment [16]; -43% (active) in experiment [17]; -60.7% (active) in experiment [18]. Moreover, the growth in experiment [19] is -21% (active).

Regarding `COc1ccc(-c2nsc3c2NC(=O)CC3c2ccc3c(c2)OCCO3)cc1` (stereo not given), the growth in experiment [1] is 29%; in [2], 74.8%; in experiment [3], 34.8%; in experiment [4], 6.65% (active); in experiment [5], 66.1%; in [6] it was -15.2% (active). For the same compound, the growth in experiment [7] is 28.9%; in experiment [8], 28.3%; in [9], -70.4% (active); in [10], 5.37% (active); in [11], 13.3%; in experiment [20], 59.9%. For the same compound, the growth is 0.635% (active) in [13]; 55.4% in [14]; 0.403% (active) in experiment [15]; -17% (active) in experiment [16]; 76.2% in experiment [17]; 19.7% in experiment [18]. Besides, the growth in experiment [19] is 14.6%.
